Test results taken from PubChem BioAssay (NCI).
About 79,000 compounds went through this panel and 15% of them were active in at least one assay; those are over-represented in the sample as a whole. Calls of active or inactive are those of the source. Cut-off read from the data, not from the text of the source: active = growth inhibition above about 70%; inactive = the rest.

Experiments:
[1] = NCI Yeast Anticancer Drug Screen. Data for the rad52 strain (AID 147);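 note: 0% = growth of vehicle-treated control cultures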; details: S. cerevisiae rad52 mutant growth inhibition, hits give high values
Method in brief: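 Vehicle-treated cultures served as the reference for growth inhibition of compound-exposed yeast bearing a DNA repair mutation.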

[2] = NCI Yeast Anticancer Drug Screen. Data for the wt1 strain (AID 149);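 note: 0% = growth of vehicle-treated wt1 cultures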; details: S. cerevisiae wt1 strain (SPY 50644) growth inhibition, hits give high values
Method in brief: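 Readout: yeast growth inhibition, normalised to vehicle controls, in the wt1 strain exposed to test compounds.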

[3] = NCI Yeast Anticancer Drug Screen. Data for the mgt1 strain (AID 153); details: S. cerevisiae mgt1 mutant growth inhibition, hits give high values
Method in brief: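 mgt1 strain exposed; growth vs vehicle control recorded as inhibition.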

[4] = NCI Yeast Anticancer Drug Screen. Data for the rad50 strain (AID 155);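 note: 0% = growth of vehicle-only cultures of the same strain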; details: S. cerevisiae rad50 strain growth inhibition, hits give high values
Method in brief: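 Compounds were tested on a yeast strain with an engineered DNA damage repair alteration; the reported value is growth inhibition normalised to vehicle treatment.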

[5] = NCI Yeast Anticancer Drug Screen. Data for the mec2-1 strain (AID 157); details: S. cerevisiae mec2-1 strain, hits give high values
Method in brief: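 Vehicle-treated cultures served as reference for growth inhibition of compound-exposed mec2-1 yeast.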

[6] = NCI Yeast Anticancer Drug Screen. Data for the rad14 strain (AID 159);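 note: 0% = growth of vehicle-treated control cultures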; details: S. cerevisiae rad14 strain growth inhibition, hits give high values
Method in brief: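 Compound-treated yeast with a defined DNA-repair lesion; growth inhibition normalised to vehicle-treated cultures.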

[7] = NCI Yeast Anticancer Drug Screen. Data for the CLN2oe strain (AID 163);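 note: 0% = growth of vehicle-only control cultures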; details: S. cerevisiae CLN2oe strain, hits give high values
Method in brief: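 Inhibition relative to vehicle-treated yeast is reported. Cells: strain with genetic alteration in cell-cycle control, grown with compound.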

[8] = NCI Yeast Anticancer Drug Screen. Data for the cln2 rad14 strain (AID 165);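 note: 0% = growth equal to vehicle treated cultures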; details: S. cerevisiae cln2 rad14 strain, hits give high values
Method in brief: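 Each compound was tested on cln2 rad14 yeast. Inhibition of growth was calculated against vehicle-exposed controls.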

[9] = NCI Yeast Anticancer Drug Screen. Data for the bub3 strain (AID 167); details: S. cerevisiae bub3 mutant strain, hits give high values
Method in brief: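 Growth of a checkpoint-deficient yeast mutant is measured after compound exposure. Values represent inhibition relative to vehicle.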

[10] = NCI Yeast Anticancer Drug Screen. Data for the wt2 strain (AID 169);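 note: 0% = growth of vehicle-treated yeast cultures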; details: S. cerevisiae wt2 strain growth inhibition, hits give high values
Method in brief: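 Inhibition of yeast growth was determined after compound treatment, normalised to controls receiving only vehicle.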

[11] = NCI Yeast Anticancer Drug Screen. Data for the mlh1 strain (AID 171);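 note: 0% = growth of vehicle-treated control cultures of the same strain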; details: S. cerevisiae mlh1 strain growth inhibition, hits give high values
Method in brief: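 Vehicle-normalised growth inhibition of a repair- or checkpoint-altered yeast strain following compound treatment.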

[12] = NCI Yeast Anticancer Drug Screen. Data for the sgs1 strain (AID 173);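 note: 0% = growth of vehicle-only control cultures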; details: S. cerevisiae sgs1 mutant, hits give high values
Method in brief: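 Screen format: yeast with repair or checkpoint alterations, compound exposure, growth read relative to vehicle.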

[13] = NCI Yeast Anticancer Drug Screen. Data for the mlh1 rad18 strain (AID 175); details: S. cerevisiae mlh1 rad18 strain growth inhibition, hits give high values
Method in brief: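 Vehicle-treated cultures served as the reference for growth inhibition in a yeast strain carrying DNA damage repair alterations exposed to each compound.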

[14] = NCI Yeast Anticancer Drug Screen. Data for the rad18 strain (AID 177); details: S. cerevisiae rad18 mutant growth inhibition, hits give high values
Method in brief: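 Test articles were incubated with altered yeast defective in DNA damage repair. Results are given as inhibition of growth versus vehicle.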

[15] = NCI Yeast Anticancer Drug Screen. Data for the rad50EPP+ strain (AID 151);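 note: 0% = growth of vehicle-treated control cultures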; details: S. cerevisiae rad50 mutant strain, hits give high values
Method in brief: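 In this screen, rad50EPP+ yeast were exposed to compounds. Growth inhibition was scored against vehicle-treated controls.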

[16] = NCI Yeast Anticancer Drug Screen. Data for the sgs1 mgt1 strain (AID 161);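 note: 0% = growth of cultures given vehicle only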; details: S. cerevisiae sgs1 mgt1 strain, hits give high values
Method in brief: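 Mutant yeast exposed to compound; growth scored against vehicle-only wells.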

[17] = at 5.0 µM (retest, dose inferred, filed as 0.5)
[18] = at 50.0 µM (retest, dose inferred, filed as 5.0)

Measured: growth inhibition

CCOc1ccc(C(=O)CCC(=O)O)c(C)c1
inactive: [1]; at 1.2 µM -1% | [1]; at 3.7 µM 0% | [1]; at 11.0 µM -5% | [1]; at 33.0 µM -1% | [1]; at 100.0 µM 4% | [2]; at 1.2 µM 3% | [2]; at 3.7 µM -1% | [2]; at 11.0 µM 4% | [2]; at 33.0 µM 5% | [2]; at 100.0 µM 17% | [3]; at 1.2 µM -4% | [3]; at 3.7 µM -3% | [3]; at 11.0 µM 1% | [3]; at 33.0 µM 2% | [3]; at 100.0 µM 21% | [4]; at 1.2 µM -2% | [4]; at 3.7 µM 4% | [4]; [17] 13% | [4]; at 11.0 µM 1% | [4]; at 33.0 µM 8% | [4]; [18] 14% | [4]; at 100.0 µM 12% | [5]; at 1.2 µM 0% | [5]; at 3.7 µM -7% | [5]; [17] -10% | [5]; at 11.0 µM -16% | [5]; at 33.0 µM 4% | [5]; [18] 13% | [5]; at 100.0 µM 15% | [6]; at 1.2 µM 0% | [6]; at 3.7 µM 1% | [6]; at 11.0 µM 7% | [6]; at 33.0 µM 13% | [6]; at 100.0 µM 25% | [7]; at 1.2 µM 0% | [7]; at 3.7 µM -1% | [7]; at 11.0 µM 4% | [7]; at 33.0 µM 12% | [7]; at 100.0 µM 20% | [8]; [17] -12% | [8]; [18] 44% | [9]; at 1.2 µM -9% | [9]; at 3.7 µM -11% | [9]; [17] -17% | [9]; at 11.0 µM -1% | [9]; at 33.0 µM -8% | [9]; [18] 14% | [9]; at 100.0 µM 36% | [10]; at 1.2 µM 1% | [10]; at 3.7 µM 2% | [10]; at 11.0 µM 2% | [10]; at 33.0 µM 6% | [10]; at 100.0 µM 16% | [11]; at 1.2 µM -2% | [11]; at 3.7 µM -6% | [11]; at 11.0 µM -10% | [11]; at 33.0 µM 3% | [11]; at 100.0 µM 12% | [12]; at 1.2 µM 0% | [12]; at 3.7 µM -1% | [12]; at 11.0 µM 1% | [12]; at 33.0 µM 1% | [12]; at 100.0 µM 8% | [13]; [17] 16% | [13]; [18] -1% | [14]; at 1.2 µM -2% | [14]; at 3.7 µM -4% | [14]; at 11.0 µM -6% | [14]; at 33.0 µM -16% | [14]; at 100.0 µM -17%

C/C(=N\NC(=S)NC1CCCC1)c1ccccn1
inactive: [1]; at 1.2 µM -5% | [2]; at 1.2 µM 3% | [15]; at 1.2 µM -6% | [15]; at 3.7 µM 14% | [4]; at 1.2 µM -5% | [4]; [17] 23% | [5]; at 1.2 µM 2% | [5]; [17] 33% | [6]; at 1.2 µM -9% | [7]; at 1.2 µM -6% | [8]; [17] 41% | [9]; at 1.2 µM -5% | [9]; at 3.7 µM 64% | [9]; [17] 9% | [10]; at 1.2 µM -3% | [12]; at 1.2 µM 0% | [14]; at 1.2 µM -5%
active: [1]; at 3.7 µM 78% | [1]; at 11.0 µM 99% | [1]; at 33.0 µM 99% | [1]; at 100.0 µM 99% | [2]; at 3.7 µM 75% | [2]; at 11.0 µM 99% | [2]; at 33.0 µM 99% | [2]; at 100.0 µM 99% | [15]; at 11.0 µM 90% | [15]; at 33.0 µM 98% | [15]; at 100.0 µM 97% | [4]; at 3.7 µM 77% | [4]; at 11.0 µM 98% | [4]; at 33.0 µM 99% | [4]; [18] 99% | [4]; at 50.0 µM 79.2% | [4]; at 100.0 µM 98% | [5]; at 3.7 µM 77% | [5]; at 11.0 µM 99% | [5]; at 33.0 µM 99% | [5]; [18] 97% | [5]; at 50.0 µM 86% | [5]; at 100.0 µM 99% | [6]; at 3.7 µM 87% | [6]; at 11.0 µM 99% | [6]; at 33.0 µM 99% | [6]; at 100.0 µM 99% | [7]; at 3.7 µM 84% | [7]; at 11.0 µM 99% | [7]; at 33.0 µM 99% | [7]; at 100.0 µM 99% | [8]; [18] 100% | [8]; at 50.0 µM 90.3% | [9]; at 11.0 µM 99% | [9]; at 33.0 µM 99% | [9]; [18] 98% | [9]; at 50.0 µM 91% | [9]; at 100.0 µM 99% | [10]; at 3.7 µM 71% | [10]; at 11.0 µM 99% | [10]; at 33.0 µM 99% | [10]; at 100.0 µM 99% | [12]; at 3.7 µM 79% | [12]; at 11.0 µM 99% | [12]; at 33.0 µM 99% | [12]; at 100.0 µM 99% | [14]; at 3.7 µM 79% | [14]; at 11.0 µM 98% | [14]; at 33.0 µM 99% | [14]; at 100.0 µM 95%

CNc1ccc(Cc2c[nH]c3ccccc23)cc1
inactive: [1]; at 1.2 µM -20% | [1]; at 3.7 µM -35% | [1]; at 11.0 µM -27% | [1]; at 33.0 µM 4% | [1]; at 100.0 µM 22% | [2]; at 1.2 µM -11% | [2]; at 3.7 µM -11% | [2]; at 11.0 µM -17% | [2]; at 33.0 µM -17% | [2]; at 100.0 µM -1% | [15]; at 1.2 µM -36% | [15]; at 3.7 µM -48% | [15]; at 11.0 µM -23% | [15]; at 33.0 µM 26% | [15]; at 100.0 µM 39% | [4]; at 1.2 µM -40% | [4]; at 3.7 µM -48% | [4]; [17] 42% | [4]; at 11.0 µM -41% | [4]; at 33.0 µM 14% | [4]; at 100.0 µM 26% | [5]; at 1.2 µM -28% | [5]; at 3.7 µM -15% | [5]; [17] 56% | [5]; at 11.0 µM -23% | [5]; at 33.0 µM -5% | [5]; at 50.0 µM 67.9% | [5]; at 100.0 µM 8% | [6]; at 1.2 µM -21% | [6]; at 3.7 µM -19% | [6]; at 11.0 µM -18% | [6]; at 33.0 µM -5% | [6]; at 100.0 µM -3% | [16]; [17] -13% | [16]; [18] 64% | [7]; at 1.2 µM -8% | [7]; at 3.7 µM -30% | [7]; at 11.0 µM -35% | [7]; at 33.0 µM -19% | [7]; at 100.0 µM -5% | [8]; [17] 27% | [9]; at 1.2 µM -8% | [9]; at 3.7 µM -1% | [9]; [17] 15% | [9]; at 11.0 µM 10% | [9]; at 33.0 µM 7% | [9]; at 100.0 µM 30% | [10]; at 1.2 µM -17% | [10]; at 3.7 µM -24% | [10]; at 11.0 µM -29% | [10]; at 33.0 µM -5% | [10]; at 100.0 µM 13% | [11]; at 1.2 µM -35% | [11]; at 3.7 µM -41% | [11]; at 11.0 µM -25% | [11]; at 33.0 µM 15% | [11]; at 100.0 µM 27% | [12]; at 1.2 µM -30% | [12]; at 3.7 µM -30% | [12]; at 11.0 µM -31% | [12]; at 33.0 µM 11% | [12]; at 100.0 µM 28% | [13]; [17] 35% | [14]; at 1.2 µM -54% | [14]; at 3.7 µM -64% | [14]; at 11.0 µM -51% | [14]; at 33.0 µM -8% | [14]; at 100.0 µM 20%
active: [4]; [18] 76% | [4]; at 50.0 µM 89% | [5]; [18] 86% | [8]; [18] 70% | [9]; [18] 89% | [13]; [18] 79% | [13]; at 50.0 µM 84.8%
